Screens (PubChem)
MITF TRPM1 HTS: activators of MITF-driven TRPM1 promoter activity in SK-MEL-5 cells | SK-MEL-5 TRPM1-promoter luciferase, 24 h; % of positive control, neutral wells = 0 | hit rate 0.75% among 300,000 | activation, % at 12.5 µM | AID 588334;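 active = mean activation of at least 80% with every replicate also reaching 80%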;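 also: 0% = neutral control wells and 100% = parthenolide positive control wells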
DYRK1A inh: Dyrk1A (rat) kinase inhibition; Q63470; ADP-Glo luminescence, NFATc1 peptide; inhibition, % at 12.5 µM; hit rate 0.43% among 310,000; AID 504441;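 also: plate controls were vehicle with enzyme for no effect and no enzyme for full effect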
Wnt bcat act: activates Wnt/beta-catenin signaling in a reporter cell assay; activator, plate reader; activation, % at 9.35 µM; hit rate 1.2% among 300,000; in the data active = activation above about 30%, passing the limit was not always enough;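 also: 0% = neutral control wells and 100% = positive control wells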
miR-122 sensor: blocks miR-122 activity in Huh7 sensor cells | Huh7 miR-122 Renilla luciferase sensor, 48 h; neutral wells = 0, positive control = 100 | activation (reporter increase), % at 12.5 µM | hit rate 0.3% among 340,000;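 active = mean replicate activation score at least 90 and every replicate individually at or above 90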;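 also: higher luciferase means less miR-122 activity so hits act as miR-122 inhibitors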
GSIS activator: GLuc luminescence reporter in INS-1E cells, primary screen for activators of glucose-dependent secretion of insulin. INS-1E GLuc reporter insulin secretion, 2-3 h. activation, % at 16.6 µM. hit rate 0.61% among 370,000;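 active = lowest replicate activation of at least 40%, so every replicate reaches that level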;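 also: 0% = median of neutral control wells and 100% = median of IBMX positive control wells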
NSD2 HMT inh: inhibitors of human histone methyltransferase NSD2 | O96028 | NSD2 peptide methylation, AlphaScreen, 120 min | inhibition, % at 12.5 µM | hit rate 0.54% among 310,000
AlphaScreen art: AlphaScreen assay artifact in NSD2 counter-screen; shares compounds with NSD2 HMT inh; AlphaScreen artifact counterscreen, preloaded methylated H4 peptide; AC35, µM (doses to about 10 µM), without a hit: top-dose activity change, negative = signal loss; hit rate 9.4% among 1,500; AID 1053174; call rule not given here
Starred values were filed as active, the others as inactive; . = not tested or not shown; + = active, no number; [ ] = another dose, or the depositor's remark. An excerpt weighted towards active compounds, which were near 2.4% of everything screened. Rule as the data show it, unless noted: active = inhibition above about 50%; inactive = the rest.

SMILES | MITF TRPM1 HTS | DYRK1A inh | Wnt bcat act | miR-122 sensor | GSIS activator | NSD2 HMT inh | AlphaScreen art
O=C(CC1C(=O)N(c2ccccc2)C(=S)N1c1ccccc1)c1ccc(Br)cc1 (centres undefined) | -3.9 | -1.5 | -8.7 | . | -0.3 | 50.4* | 1.8%
CC1=NOC(=O)/C1=C\c1ccc(-c2ccc(Cl)c(C(=O)O)c2)o1 | -0.2 | -3.0 | 0.2 | -1.5 | -3.9 | 83.9* | -6.8%
O=C(/C=C/c1ccc(O)c(O)c1)OC1C(O)CC(OC(=O)/C=C/c2ccc(O)c(O)c2)(C(=O)O)CC1O (centres undefined) | . | 2.0 | -3.3 | -0.2 | 10.2 | 66.2* | -10.7%
CC1CN(Cc2nc3c(c(=O)n(C)c(=O)n3C)n2CCCc2ccccc2)CC(C)O1 (centres undefined) | -1.5 | 23.6 | . | -7.3 | . | 109.0* | 0.3%
O=C(c1cc([N+](=O)[O-])cc([N+](=O)[O-])c1)N(Cc1nnc(-c2ccccc2Cl)o1)C1CC1 | -32.6 | -1.8 | -2.0 | . | -9.2 | 1.6 | .
Clc1cccc(N2CCN(CCCN3CCN(c4ccccc4)CC3)CC2)c1 | -2.8 | 0.3 | -2.5 | -0.6 | -36.9 | 52.5* | -16.7%
O=C(O)CC(C(=O)O)N1C(=O)/C(=C/C=C/c2ccco2)SC1=S (centres undefined) | -3.8 | -7.2 | -0.5 | -6.7 | 17.1 | + | -20.2%
CSc1nsc(SCC(=O)Nc2cccc(NC(C)=O)c2)n1 | 15.7 | 4.2 | 2.6 | . | 19.1 | 62.5* | -1.1%
COc1cccc(C(=O)/C=C/Nc2cccc(O)c2)c1 | -2.9 | 0.3 | 0.6 | . | 8.7 | 2.8 | .
CCOC(=O)c1ccc(N/C=C/C(=O)c2ccc(OC)cc2)cc1 | 21.2 | 2.5 | . | -3.9 | . | 0.0 | .
O=C(CC(=O)NCCc1ccccc1)NCCc1ccccc1 | -2.2 | 0.8 | -0.1 | -4.8 | -4.2 | 123.7* | -0.6%
CC(C)c1cn(CC[C@H]2CC[C@H](NC(=O)C3CCOCC3)[C@H](CO)O2)nn1 | . | . | . | . | 1.1 | . | .
Cc1ccc(CN=C2Nc3ccccc3CS2)cc1 | . | -2.1 | 29.7 | -8.7 | . | -1.9 | .
CNCc1ccccc1OCc1ccc(F)cc1 | -3.7 | 8.0 | -2.0 | . | 15.9 | 59.6* | -3.5%
CO[C@@H]1CN(C)C(=O)c2ccc(NC(C)=O)cc2OC[C@@H](C)N(CCC(F)(F)F)C[C@@H]1C | . | . | . | . | 3.4 | . | .
CC1=CC(c2ccccc2)n2nc(NC(=O)CCCC(=O)O)nc2N1 (centres undefined) | -6.4 | 5.0 | -2.0 | . | 7.6 | -1.5 | .
O=C(C[C@H]1C[C@H]2c3cc(NC(=O)C4CCC4)ccc3O[C@H]2[C@H](CO)O1)NCc1ccc(Cl)cc1 | . | . | . | -10.5[16.7 µM] | 4.2 | . | .
COC(=O)c1ccc(-n2nnnc2SCC(=O)NCc2cccc(C(=O)O)c2)cc1 | . | -8.0 | -2.3 | 8.9 | . | 106.8* | 2.6%
COc1ccc(-c2cn[nH]c2N)cc1 | 9.1 | 40.1 | 1.8 | -0.7 | . | 62.6* | -3.3%
O=C(CNc1ccc(F)cc1)N/N=C/c1c(O)ccc2ccccc12 | -28.3 | 5.1 | 0.6 | . | -10.5 | 69.9* | 0.5%
c1ccc(CSc2ncnc3c2oc2ccccc23)cc1 | 1.8 | -1.1 | . | 0.0 | . | -3.4 | .
CC(=O)c1ccc(S(=O)(=O)Nc2cccc(-n3cnnn3)c2)cc1 | -7.1 | -5.0 | -4.3 | 6.6 | -6.1 | 114.9* | -12.9%
O=C(Nc1cccc(C(F)(F)F)c1)c1cc(-c2ccco2)on1 | -3.9 | 1.0 | 4.7 | . | 8.3 | 92.2* | -1.9%
COc1cccc(-c2nn3c(-c4ccco4)nnc3s2)c1 | . | 3.3 | . | 1.6 | . | 90.1* | -5.3%
CCC1(c2ccc(F)cc2)NC(=O)N(CC(=O)N(CCC#N)c2ccccc2)C1=O (centres undefined) | -5.1 | -5.7 | -0.8 | -3.1 | 2.8 | 60.4* | -4.3%
SMILES | MITF TRPM1 HTS | DYRK1A inh | Wnt bcat act | miR-122 sensor | GSIS activator | NSD2 HMT inh | AlphaScreen art
CCN(CC)CCCn1c(=S)[nH]c2ncccc2c1=O | 3.8 | 0.8 | 1.2 | -3.4 | . | 54.8* | -5.2%
Cc1ccc(Cl)cc1N1CCN(C(=O)c2ccc3nc[nH]c3c2)CC1 | -11.4 | -3.0 | . | 13.6 | -9.1 | 51.4* | -4.9%
COc1ccc(F)cc1S(=O)(=O)NC1CC(C)(C)NC(C)(C)C1 | 4.9 | 8.3 | -0.9 | 0.7 | . | -0.2 | .
C[C@H]1CN([C@@H](C)CO)C(=O)c2cccc(NS(C)(=O)=O)c2O[C@@H]1CN(C)C(=O)Nc1ccccc1 | . | . | . | 9.5[16.7 µM] | 3.0 | . | .
O=C(O)CC(C(=O)O)N1C(=O)/C(=C/c2ccc(-c3nc4ccccc4s3)o2)SC1=S (centres undefined) | -13.0 | 21.4 | 1.2 | -1.4 | -14.6 | 66.9* | -6.1%
O=C(Nc1ccc(O)cc1)C1CC=CCC1 (centres undefined) | 11.1 | -1.0 | . | 2.8 | . | 126.3* | -4.9%
Cc1cc2nn(-c3cccc4ccccc34)nc2cc1NC(=O)c1cccs1 | . | -4.1 | . | 2.7 | -22.4 | 126.5* | -3.4%
Cn1c(N2CCCC2)nc2c1c(=O)n(Cc1ccc(Cl)cc1)c(=O)n2C | -7.5 | 15.4 | -7.5 | 7.9 | . | 105.2* | -5.3%
COc1ccc2nc(NC(=O)CS(=O)(=O)c3ccc(C)cc3)sc2c1 | -0.7 | 29.9 | 3.0 | -6.2 | -14.1 | 68.8* | -0.8%
CCN1CCN(c2ncnc3scc(-c4ccc(OC)cc4)c23)CC1 | 4.4 | 5.0 | -0.9 | -7.8 | -2.4 | 64.1* | -4.3%
CCC(=O)N(C)C[C@H]1Oc2cc(-c3ccc(C)cc3)ccc2S(=O)(=O)N([C@@H](C)CO)C[C@@H]1C | . | . | . | 20.6[16.7 µM] | -21.9 | . | .
CS(=O)(=O)N1CCN(c2ccccc2NC(=O)c2ccc(Br)o2)CC1 | 9.1 | 43.4 | -1.7 | 1.8 | 2.8 | 0.0 | .
CN(C)CCC(=O)N1C/C(=C/c2ccccc2)C(=O)/C(=C\c2ccccc2)C1 | -99.9 | -1.8 | -24.7 | 19.3 | -9.8 | 50.4* | -7.0%
CCOC(=O)CNC(=O)CSc1ncnc2c1cnn2-c1ccc(OC)cc1 | 4.6 | -3.5 | . | 1.8 | 11.6 | -3.6 | .
CCC(=O)N1C[C@H](O)COC[C@H]2O[C@@H](CC(=O)NCc3ccc(Oc4ccccc4)cc3)CC[C@@H]21 | . | . | . | 1.0[16.7 µM] | -0.1 | . | .
Cc1sc2nc[nH]c(=S)c2c1-c1ccccc1 | 1.6 | . | 1.7 | . | 15.1 | 86.0* | -4.7%
O=C(NCC[C@H]1CC[C@H](NS(=O)(=O)c2cccc(F)c2)[C@@H](CO)O1)Nc1cc(F)ccc1F | . | . | . | . | -12.3 | . | .
COc1ccc(-c2ccc3c(c2)[C@H]2[C@H](CCN2C(=O)Cc2cccnc2)[C@H](CO)N3C)cc1 | . | . | . | -13.7[16.7 µM] | . | . | .
c1coc(CNCCCN2CCOCC2)c1 | 10.0 | 1.9 | . | -5.6 | -1.7 | 55.9* | -4.1%
C[C@@H]1CN([C@H](C)CO)C(=O)c2cc(NS(=O)(=O)c3cccs3)ccc2O[C@H]1CN(C)S(C)(=O)=O | . | . | . | -7.5[16.7 µM] | 5.0 | . | .
COc1ccc(C2C(C(=O)c3ccco3)=C(O)C(=O)N2CC2CCCO2)cc1OC (centres undefined) | -6.4 | -0.4 | -3.0 | 2.5 | 2.3 | 61.9* | -5.8%
Cc1ccc(NC(=S)Nc2cccc3cnccc23)cc1 | -10.7 | 29.9 | 26.2 | 8.4 | -13.7 | 101.2* | 0.4%
